Our source for the Inhibition values is ChEMBL document CHEMBL1157539, “Thousands of chemical starting points for antimalarial lead identification” (Nature, 2010).

Molecules are shown by their SMILES.

Usually Inhibition stands for the drop in the measured response relative to a control, in per cent.

Assay type in all cases: functional
In test [1] the test system is Plasmodium falciparum. Put plainly: GSK_TCMDC: Inhibition of Plasmodium falciparum 3D7 in whole red blood cells, using parasite LDH activity as an index of growth. Test compounds present at 2uM.
Test [2] relates to Plasmodium falciparum. Put plainly: GSK_TCMDC: Inhibition of Plasmodium falciparum Dd2 in whole red blood cells, using parasite LDH activity as an index of growth. Test compounds present at 2uM.
The next test relates to HepG2. Put plainly: GSK_TCMDC: Percent inhibition of human HepG2 cell line. Test compounds present at 10uM.

As to `CC(=O)Nc1ccc(CN2CCC(N(C)c3cc(NC(=O)c4ccc(F)cc4)ccn3)CC2)cc1.O=C(O)C(F)(F)F`, the values for the Inhibition with Plasmodium falciparum [1], with Plasmodium falciparum [2] and in the test on HepG2 were 95%, 5% and 0%, respectively.

Turning to `O=C(/C=C/c1c(Cl)cccc1Cl)NC1CCC(CN2C3CCC2CC(c2c[nH]c4ccccc24)C3)CC1` (stereo not given), the Inhibition with Plasmodium falciparum [1] was found to be 95%; with Plasmodium falciparum [2] it was 18%; in the test on HepG2, 40%.

For the compound `C=C[C@H]1CN2CC[C@H]1C[C@H]2[C@H](OS(=O)(=O)O)c1ccnc2ccccc12`, the Inhibition is recorded as 99% in the test on Plasmodium falciparum [1], 15% in the test with Plasmodium falciparum [2] and 8% with HepG2.

Take `Cc1cccc2[nH]cc(C3CCN(CC4CCC(NC(=O)/C=C/c5ccc(Cl)c(Cl)c5)CC4)CC3)c12.Cl` (stereo not given): the Inhibition was 100% in the test with Plasmodium falciparum [1], 97% in the test with Plasmodium falciparum [2] and 88% in the test on HepG2.

Consider `O=C(NC1CCC(CN2CCC(c3c[nH]c4ccccc34)CC2)CC1)c1cc(-c2ccccc2Cl)oc1C(F)(F)F` (stereo not given), for which the Inhibition in the test with Plasmodium falciparum [1] worked out at 99%; in the test on Plasmodium falciparum [2], 7%; in the test with HepG2 it was 24%.

Consider `CC(C)CCNC(=O)c1cc(C(=O)c2cc(F)ccc2O)cn(CCC(C)C)c1=O`, for which the Inhibition in the test on Plasmodium falciparum [1] was found to be 100%; in the test with Plasmodium falciparum [2], 45%; in the test with HepG2, 14%.

On to `O=C(/C=C/c1ccc(Cl)c(Cl)c1)N1CCC(CN2CCC(c3c[nH]c4cc5c(cc34)OCO5)CC2)CC1`, for which the figures for the Inhibition in the test with Plasmodium falciparum [1], with Plasmodium falciparum [2] and in the test with HepG2 were 100%, 75% and 41%, respectively.

For `O=C(/C=C/c1cc(C(F)(F)F)ccc1F)NC1CCC(CN2CCC(c3c[nH]c4ccccc34)CC2)CC1` (stereo not given), the Inhibition with Plasmodium falciparum [1] was 100%; in the test on Plasmodium falciparum [2], 66%; in the test with HepG2, 5%.

As to `CC(Cc1ccc(OCCOc2ccccc2)cc1)NCC(O)c1cccc(C(F)(F)F)c1` (stereo not given), the values for the Inhibition in the test on Plasmodium falciparum [1], in the test on Plasmodium falciparum [2] and in the test on HepG2 were 91%, 76% and 16%, respectively.

As for `CC(=O)Nc1ccc(OCCN(CC(C)(C)C)c2ccc(C#N)c(C(F)(F)F)c2)c(Cl)c1`, the Inhibition with Plasmodium falciparum [1] is listed as 87%; in the test with Plasmodium falciparum [2], 93%; in the test with HepG2 it was 0%.
